Molecules are shown by their SMILES. Results filed as inconclusive are left out. Unmarked numbers belong to inactive results. The source made the active and inactive calls. Calls come from the whole dose curve; as a rule, active = well fitted cell-killing curve with a large enough effect; inconclusive = small, poorly fitted or top-dose-only effect, or effect the other way; inactive = flat fitted curve, though single readings scatter. Where a SMILES comes first, the peptide text is derived from it. [ ]: non-standard residue; d: D form.
% is set by controls: 0 for no effect and ±100 for the full control effect.

For this test, the system named is Hek293T. Kind of test: Primary qHTS to identify gynecologic anti-cancer compounds using libraries of approved drugs and bioactive compounds (AID 1345084). Note: nearly all actives have a fitted effect of over 55% in size. The settings on record: Gynecologic cancer cell panel viability, ATPlite luminescence, 48 h, control line for the selectivity index; series mostly up to 57.5 µM; activity change, negative = cytotoxicity: at the top concentration. In outline: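 48 h compound exposure at 37 C, 5% CO2; five-point qHTS. ATPlite luminescence readout of cell ATP.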
Background: In qHTS, concentration-response curves come from the screen itself.
As for `COc1ccc(C(OC2OC(CO)C(O)C(O)C2O)C(C)O)cc1` (stereo unspecified), the “activity change, negative = cytotoxicity” value is 5.84% [at 38.5 µM].
Same read-out and setting: in the case of `CCOC(=O)N1CCC(NCCNC(=O)c2ccccc2C)CC1` it was -14.4%.
`CCC(C)C(=O)O[C@@H]1[C@@H](O)[C@@H](O[C@H]2O[C@H](CO)[C@@H](O)[C@H](O)[C@H]2O)O[C@H](CO)[C@H]1O` (stereo partly specified): the “activity change, negative = cytotoxicity” value was 5.29% [at 25.3 µM].
Take `Nc1ncnc2c1ncn2[C@H]1CCCO1`: the “activity change, negative = cytotoxicity” value was 4%.
On the same count and under the same terms, in the case of `COc1cc(-c2cccc(O)c2)cc2c1OCO2` it was -2.33%.
For `Nc1nc(CC(=O)Nc2ccc(CCNCC(O)c3ccccc3)cc2)cs1` (stereo unspecified), the “activity change, negative = cytotoxicity” value was 3.65%.
In the case of `O=C(/C=C/c1c(C(=O)O)[nH]c2cc(Cl)cc(Cl)c12)Nc1ccccc1`, the “activity change, negative = cytotoxicity” value was 7.51%.
As to `CC1CCC2C(C)(C)C(O)CCC2(C)C12Cc1c(O)cc3c(c1O2)CN=C3N` (stereo unspecified), the “activity change, negative = cytotoxicity” value is -1.12% [at 38.5 µM].
The same measure, in the same setting: in the case of `CC[C@H]1OC(=O)C[C@@H](O)[C@H](C)[C@@H](O[C@@H]2O[C@H](C)[C@@H](O)[C@H](N(C)C)[C@H]2O)[C@@H](CCN2C[C@H](C)C[C@H](C)C2)C[C@@H](C)C(=O)/C=C/C(C)=C/[C@@H]1CO[C@@H]1O[C@H](C)[C@@H](O)[C@@H](OC)[C@H]1OC` it was -3.54%; in that of `C[C@]12C=CC(=O)C=C1CC[C@@H]1[C@@H]2[C@@H](O)C[C@@]2(C)[C@H]1CC[C@]2(O)C(=O)COC(=O)CCC(=O)O`, -8.08%; in that of `CC(C)=CCc1ccc(Oc2c(O)cc(C)cc2CO)c(C(=O)O)c1O`, 8.61% [at 38.5 µM].
In the case of `NS(=O)(=O)NCCNc1nonc1C(=Nc1ccc(F)c(Br)c1)NO`, the Potency entry is “inactive”.
With `CCC(=O)NS(=O)(=O)c1ccc(-c2c(-c3ccccc3)noc2C)cc1`, the “activity change, negative = cytotoxicity” value is 2.68%.
Regarding `CC(=O)OC1C(O)C(C)=C(CCC(C)CC(=O)O)C2(C)CCCC(C)(C)C12` (stereo unspecified), the “activity change, negative = cytotoxicity” value was 2.1% [at 38.5 µM].
As to `COC1=CC(=O)O[C@@H](/C=C/c2ccccc2)[C@@H]1O`, the “activity change, negative = cytotoxicity” value is -3.7%.
As to `C[C@@H]1O[C@@H](O[C@@H]2[C@@H](O)[C@@H](O)[C@H](O[C@@H]3[C@@H](O)[C@@H](O[C@]4(CO)O[C@H](CO)[C@@H](O)[C@@H]4OC(=O)/C=C/c4ccc(O)cc4)O[C@H](CO)[C@H]3OC(=O)/C=C/c3ccc(O)cc3)O[C@H]2C)[C@H](O)[C@H](O)[C@H]1O`, the activity change, negative = cytotoxicity was 1.13% [at 11.6 µM].
For the molecule `COC(=O)[C@@H]1C2CC3c4[nH]c5ccccc5c4CCN3CC2CC[C@@H]1O` (stereo partly specified), the “activity change, negative = cytotoxicity” value was 2.97%.
On to `C[C@@H]1O[C@@H](O[C@H]2[C@H](OC(=O)[C@]34CCC(C)(C)C[C@H]3C3=CCC5[C@@]6(C)CC[C@H](O[C@@H]7O[C@H](CO[C@@H]8OC[C@H](O)[C@H](O)[C@H]8O)[C@@H](O)[C@H](O)[C@H]7O)C(C)(C)C6CC[C@@]5(C)[C@]3(C)C[C@H]4O)OC[C@@H](O)[C@@H]2O)[C@H](O)[C@H](O)[C@H]1O[C@@H]1OC[C@H](O)[C@H](O[C@@H]2OC[C@@H](O)[C@H](O)[C@H]2O)[C@H]1O` (stereo partly specified), for which the activity change, negative = cytotoxicity was -6.63% [at 6.55 µM].
With `CC(=O)N[C@H](Cc1ccc(O)cc1)C(=O)N[C@H](CCCN=C(N)N)C(=O)N[C@H](Cc1ccccc1)C(N)=O` (Ac-[dY]-[dR]-[dF]-NH2), the “activity change, negative = cytotoxicity” value is 15.8%.
For the molecule `CC(NCc1ccc(OCc2cccc(F)c2)cc1)C(N)=O` (stereo unspecified), the “activity change, negative = cytotoxicity” value is 0.734%.
As to `Cc1coc2c1CC1OC1(C)CCC1OC1(C)C2` (stereo unspecified), the “activity change, negative = cytotoxicity” value is -0.912%.
`C[C@]12CCC[C@](C)(C(=O)O)C1CCC13C=C(CO)C(CCC12)C3` (stereo partly specified): the “activity change, negative = cytotoxicity” value is 7.72% [at 38.5 µM].
Turning to `COc1cc(/C=C/C(=O)OC(C)(C)C(OC2OC(CO)C(O)C(O)C2O)C(=O)OCc2ccc(OC3OC(CO)C(O)C(O)C3O)cc2)ccc1O` (stereo unspecified), the “activity change, negative = cytotoxicity” value is -2.99% [at 25.3 µM].
Still for that read-out and setting: in the case of `COc1cc2c(cc1OC)CN(C(=O)[C@@H](NCc1ccncc1)C(C)(C)C)CC2` it was 0.486%; in that of `O=C1NCc2nc3ccccc3c(=O)n2C1Cc1c[nH]c2ccccc12` (stereo unspecified), 8.05% [at 38.5 µM]; in that of `CC1=CC(=O)CC(C)(C)C1CCC(C)OC1OC(COC(=O)c2cc(O)c(O)c(O)c2)C(O)C(O)C1O` (stereo unspecified), 7.94% [at 25.3 µM].
Regarding `CC1C/C=C/C=C\CCCCC(O)C/C=C/C(=O)O1` (stereo unspecified), the “activity change, negative = cytotoxicity” value is 3.6%.
On the same count and under the same terms, in the case of `CO[C@@]12CC3[C@@H]([C@@H](O)[C@@H](OC(C)=O)C4[C@](C)(COC(C)=O)CCC[C@]34C)[C@@H](C)C1=CC(=O)O2` (stereo partly specified) it was -2.06% [at 25.3 µM]; in that of `CC1(C)CCCC2(C)C(CO)C3CCC2C31` (stereo unspecified), 3.15%.
As to `O=C(O[C@H]1[C@@H]2C=CO[C@@H](O[C@@H]3O[C@H](CO)[C@@H](O)[C@H](O)[C@H]3O)[C@@H]2[C@@]2(CO)O[C@@H]12)c1ccc(O)c(O)c1`, the “activity change, negative = cytotoxicity” value is 7.2% [at 25.3 µM].
As to `C=CC(C)(C)C12CC3C(=O)NC(Cc4cnc[nH]4)C(=O)N3C1Nc1ccccc12` (stereo unspecified), the “activity change, negative = cytotoxicity” value is 2.31% [at 38.5 µM].

(Values after PubChem BioAssay (NCATS).)
